PubChem BioAssay (NCI)
Compounds without any hit were thinned out: in the full panel of roughly 79,000, 15% have a hit. Unmarked numbers belong to inactive results. The source made the active and inactive calls. No stated cut-off is given here; in the data, active means growth inhibition above about 70%; inactive means the rest.

Assay: NCI Yeast Anticancer Drug Screen. Data for the wt2 strain (AID 169);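 further: 0% = growth of vehicle-treated yeast cultures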
Settings: S. cerevisiae wt2 strain growth inhibition, stronger effect = higher value
Experimental: Growth inhibition of yeast strains with defined genetic alterations is measured as a screen for potential anti-cancer activity. Selected strains with alterations in DNA damage repair or cell cycle control were exposed to compounds and growth inhibition was measured relative to vehicle treated controls. The strain used in this assay is wt2

O=C(CC(=O)n1nc(-c2ccccc2)c(N=Nc2ccccc2C(=O)O)c1-c1ccccc1)Nc1ccc(Cl)cc1
growth inhibition (at 1.2 µM): -3% | growth inhibition (at 3.7 µM): -3% | growth inhibition (at 11.0 µM): -3% | growth inhibition (at 33.0 µM): -6% | growth inhibition (at 100.0 µM): 4%

O=[N+]([O-])/C=C/c1ccc2ccccc2c1
growth inhibition (at 1.2 µM): -5% | growth inhibition (at 3.7 µM): 18% | growth inhibition (at 11.0 µM): 100% (active) | growth inhibition (at 33.0 µM): 100% (active) | growth inhibition (at 100.0 µM): 99% (active)

CC1(C)C(=O)OC(n2cc(F)c(=O)[nH]c2=O)C1=O (stereo not given)
growth inhibition (at 1.2 µM): 5% | growth inhibition (at 3.7 µM): 20% | growth inhibition (at 11.0 µM): 17% | growth inhibition (at 33.0 µM): 43% | growth inhibition (at 100.0 µM): 51%

NC(=O)NN=C(CS)CS
growth inhibition (at 1.2 µM): 0% | growth inhibition (at 3.7 µM): 8% | growth inhibition (at 11.0 µM): 2% | growth inhibition (at 33.0 µM): 10% | growth inhibition (at 100.0 µM): 46%

CCC(=O)c1cccc2ccccc12
growth inhibition (at 1.2 µM): 1% | growth inhibition (at 3.7 µM): 2% | growth inhibition (at 11.0 µM): 3% | growth inhibition (at 33.0 µM): 1% | growth inhibition (at 100.0 µM): 1%

CN=C(N)N/N=C/c1ccc2c(c1)Cc1ccccc1-2
growth inhibition (at 1.2 µM): -44% | growth inhibition (at 3.7 µM): -17% | growth inhibition (at 11.0 µM): -15% | growth inhibition (at 33.0 µM): 34% | growth inhibition (at 100.0 µM): 98% (active)

CC1C(NNc2ccccc2)Oc2cc3c(cc2C1c1ccccc1O)OCO3 (stereo not given)
growth inhibition (at 1.2 µM): 51% | growth inhibition (at 3.7 µM): 98% (active) | growth inhibition (at 11.0 µM): 99% (active) | growth inhibition (at 33.0 µM): 96% (active) | growth inhibition (at 100.0 µM): 94% (active)

CCCCCCCCCCNC(=O)OCC
growth inhibition (at 1.2 µM): -3% | growth inhibition (at 3.7 µM): -3% | growth inhibition (at 11.0 µM): 1% | growth inhibition (at 33.0 µM): 38% | growth inhibition (at 100.0 µM): 99% (active)
